Source: PubChem
Only some compounds are listed: those with a hit (about 3.4% of all), similar ones and a draw of the others.
GPR151 ag – activates the human receptor GPR151; 650,000 tested, 1% active; Q8TDV0; PathHunter beta-arrestin GPR151 cells, luminescence; activation, % at 11.2 µM; in the data active = activation above about 4.9%;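 note: 0% = median of compound wells and 100% = cells with positive control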
MITF inh – human MITF inhibition, primary screen; 650,000 tested, 0.91% active; O75030; AlphaScreen MITF homodimerization, bead proximity signal; AID 1259374; inhibition, % at 2.6 µM; in the data active = inhibition above about 50%;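 note: 0% = vehicle wells with protein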
FBW7 activator – human FBW7 E3 ligase activation, primary screen; normalized activity (activation), % at 26.1 µM; Q969H0; AlphaScreen FBW7–phospho-cyclin E peptide binding, activator screen; AID 1259310; 650,000 tested, 0.13% active; in the data active = normalized activity above about 1.9%;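 note: purified mutant Fbw7 with reduced substrate affinity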
TEAD-YAP block – TEAD-YAP interaction inhibition. 640,000 tested, 1.4% active. AID 1259422. HEK-TIYL cells, TEAD-Gal4/YAP UAS-luciferase luminescence. inhibition, % at 9.12 µM; in the data active = inhibition above about 32%;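 note: 0% = median of test compound wells and 100% = reference inhibitor wells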
Starred values were filed as active, the others as inactive; ! = not confirmed by another sample.

SMILES | GPR151 ag | MITF inh | FBW7 activator | TEAD-YAP block
CC(C)(C)c1ccc(Oc2c(C(F)(F)F)oc3c(CN4CCCC4)c(O)ccc3c2=O)cc1 | 0 | 10 | 0 | 36*
Cc1cc(O)c(C)c(O)c1/C=N\NC(=O)CNC(=O)C(c1ccccc1)c1ccccc1 | 0 | 17 | 0 | 33*
CNC(=O)c1ccccc1Nc1cc(NC(=O)Cc2ccc3c(c2)OCO3)ncc1C(F)(F)F | 0 | 12 | 0 | 75*
COc1ccc(OCC(=O)Nc2ncc(Cc3ccc(Br)cc3)s2)cc1 | -1 | -159 | 1 | 1
CCOc1ccc(N2CSC3=C(C#N)C(c4cccs4)CC(=O)N3C2)cc1 (configuration not stated) | 1 | -13 | 0 | -10
COc1cc(C(=O)Nc2ncc(Cc3ccc(Cl)cc3)s2)cc(OC)c1OC | 0 | -3 | 0 | 58*
CCNc1nc2c(c(=O)n(C)c(=O)n2C)n1CCc1ccccc1 | 1 | 3 | 0 | 33*
COc1cc(C(=O)N/N=C/c2ccc([N+](=O)[O-])o2)cc(OC)c1OC | -1 | 13 | 0 | 34*
CC1=C(C(=O)OC(C)C)C(c2ccncc2)C2=C(CC(c3ccccc3)CC2=O)N1 (configuration not stated) | 0 | 8 | 2.1*! | 9
O=C(N/N=C/c1ccccc1C(F)(F)F)c1cccs1 | 0 | 2 | 0 | -30
c1ccc(-c2cc(-c3ccccc3)[n+](CCc3c[nH]c4ccccc34)c(-c3ccccc3)c2)cc1 | 2 | 10 | 0 | 70*
Cc1cccc(NC(=O)/C=N/Nc2ccccc2Cl)c1N1CCC2(CC1)OCCO2 | 1 | 2 | 0 | -14
COc1ccccc1CN(Cc1cc2cccc(C)c2n2nnnc12)C(=O)c1ccncc1 | 0 | -1 | 0 | 34*
CC(=O)c1c(C)[nH]c(C(=O)Nc2nc(C)cs2)c1C | -2 | -1 | 0 | 54*
Cc1cc(C=C2C(=O)c3ccccc3C2=O)c(C)n1-c1ccc(S(N)(=O)=O)cc1 | 1 | -6 | 0 | 6
COc1cccc(/C=N/NC(=O)C(=O)Nc2ccccc2OC(F)(F)C(F)F)c1O | 4 | 0 | 0 | 65*
CCc1nn(CC(=O)OC)c(=O)c2cc3sc(C)cc3n12 | 1 | 13 | 0 | 4
CC1CCN(Cc2ccccc2CO)CC1 | 0 | -1 | 0 | -8
CC(C)c1ccc2nc(NC(=O)c3ccccc3)sc2c1 | -4 | 2 | 0 | 39*
Oc1cccnc1NC(c1ccccc1F)c1ccc2cccnc2c1O (configuration not stated) | 1 | 45 | 0 | 36*
CCOC(=O)c1cc2cccc(NS(=O)(=O)c3ccc(C)cc3)c2[nH]1 | 0 | 5 | 0 | 39*
COC1CC2CCC(C)C(O)(O2)C(=O)C(=O)N2CCCCC2C(=O)OC(C(C)CC2CCC(O)C(OC)C2)CC(=O)C(C)/C=C(\C)C(O)C(OC)C(=O)C(C)CC(C)/C=C/C=C/C=C/1C (configuration not stated) | 1 | -10 | 0 | -9
CCc1ccc(-c2cc(C(=O)Nc3ccc(C(=O)OC)cc3)c3ccccc3n2)cc1 | 1 | 7 | 0 | 2
Cc1sc(NC(=O)c2ccco2)c(C(c2cccnc2)N2CCN(c3ccccc3F)CC2)c1C (configuration not stated) | 0 | -14 | 0 | 37*
O=C(Nc1ccc(Cl)cc1)Nc1ccc(S(=O)(=O)Nc2ncccn2)cc1 | -1 | -23 | 2.5* | -2
SMILES | GPR151 ag | MITF inh | FBW7 activator | TEAD-YAP block
O=C(O)CCC(=O)Nc1ccc(NC(=O)c2cccs2)cc1 | -2 | -16 | 0 | -11
COc1ccc(C2CC(=O)C3=C(C2)NC(C)=C(C(=O)OCc2ccccc2)C3c2cccc([N+](=O)[O-])c2)cc1 (configuration not stated) | 1 | 1 | 0 | 59*
O=C(Nc1ccc(N2CCOCC2)cc1)c1csc(Br)n1 | -10 | 19 | 0 | 52*
OCc1cn(-c2ccccc2)nc1-c1ccc2c(c1)OCCO2 | -2 | -7 | 0 | -82
Cc1ccc(OCC(=O)Oc2cccc(NC(=O)c3ccccc3Cl)c2)cc1C | 0 | 3 | 0 | 61*
COCC(=O)Nc1c(C(=O)Nc2ccc(F)c(F)c2)oc2ccccc12 | 0 | 3 | 1 | 7
CN(C(=O)CCc1nnc(C2(c3ccc(Cl)cc3)CCC2)o1)C1CCOC1 (configuration not stated) | 0 | -10 | 0 | -12
COc1cccc(-n2c(SCC(=O)N3CCCC3)nc3n[nH]c(C)c3c2=N)c1 | -1 | 15 | 0 | 43*
Oc1c(C(c2ccccn2)N2CCCCC2)ccc2cccnc12 (configuration not stated) | 0 | 99* | 0 | 39*
Oc1cccc(-c2cnc3c(Nc4ccc5[nH]ccc5c4)nccn23)c1 | -2 | -9 | 0 | 97*
COc1ccc(C(=O)Nc2ccccc2C(=O)NCCCC(=O)O)cc1 | 0 | 13 | 2.0* | -9
Cc1ccn2c(-c3csc(Nc4ccc(S(N)(=O)=O)cc4)n3)c(C)nc2c1 | -1 | 15 | 1 | 3
CCCCCCCC(=O)Nc1ccc(C(=O)Nc2ccc(O)c(C(=O)O)c2)cc1 | 0 | 50 | 4.1* | -7
CC(=O)c1ccc(N=Nc2ccc(O)c(C=O)c2)cc1 | -4 | -16 | 0 | 90*
Cc1ccc(-n2nc3c(c2NC(=O)c2ccc(C)c(C)c2)CS(=O)(=O)C3)cc1 | 0 | -7 | 0 | 0
